{"source": "PubChem BioAssay AID896", "about": "(National Center for Advancing Translational Sciences (NCATS), 2007)", "note": "The list shows a part of the results. Inconclusive results are not listed. Unmarked numbers belong to inactive results. The call rests on the fitted dose curve; in most records, active means well fitted inhibition curve with a large enough effect in the main read-out, with a control signal flat; inconclusive means small, poorly fitted or top-dose-only effect, or a change in a side signal; inactive means no such curve, though single readings can be large or run the other way."}
{"molecular_target": "Caspase-1 (Homo sapiens) (UniProt P29466)", "test": "Confirmation Concentration-Response Assay for Allosteric/Competitive Inhibitors of Caspase-1", "settings": "purified caspase-1, fluorogenic substrate cleavage; series mostly up to 57.5 µM; activity change, negative = inhibition: at the top concentration", "source_text": "NIH Molecular Libraries Screening Centers Network [MLSCN]\nNIH Chemical Genomics Center [NCGC]\nPI Name: Dr. James Wells,\nDr. Enrique Perez-Paya, Dr.Janice Williams, Dr. Dennis Wolan, a person\nThe caspases (Cysteine Aspartyl Protease) comprise a related family of 14 dimeric proteases that are critical mediators of apoptosis (programmed cell death) and inflammation. The caspases represent an important class of drug targets for stroke, ischemia, cancer and inflammatory diseases. […] One goal of this project was to identify compounds that act as allosteric inhibitors via stabilizing the procaspase form of the enzyme. […]\nThe biochemical assay was configured using purified caspase 1 at a high enzyme concentration to promote formation of the homodimers and thus facilitate the identification of allosteric inhibitors. […] After initiation of the assay with substrate the plates were rapidly read using an automated robotic system (Kalypsys, Inc.) to maintain consistent timing. […] Product formation was also measured after 1 hour. […]\nCaspase 1 was prepared in buffer (50 mM HEPES pH 7.5, 50 mM KCl, 200 mM NaCl, 10 mM DTT, 0.1% CHAPS) at a concentration of 66.6 nM and 3 uL was dispensed to all wells using black solid Kalypsys 1536-well plates. […] The plates were then exposed using 405 nm excitation/520 nm emission filters for 4 sec and read at 20 sec intervals for 3 min. […]", "units": {"activity change, negative = inhibition": "%"}}
{"smiles": "Cc1nc2c(C(=O)NCc3ccc4c(c3)OCO4)c[nH]n2c(=O)c1Cc1ccccc1F", "activity change, negative = inhibition": -18.4}
